This is part of a sample that, as a whole, favours compounds with a hit. Of some 83,000 tested, about 20% had one in any assay.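 Assay: single dose, 48 h. Readout: percent growth (0 = no net growth; negative = cell death). Active: <10.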 Values without a mark were called inactive. The source made the active and inactive calls.

This test deals with SK-MEL-28 melanoma. Briefly: NCI-60 one-dose screen, 48 h (100 = growth as untreated, 0 = no growth, -100 = all killed). Particulars: 10 µM unless noted.
In the case of `CCOC(=O)c1c(C)nc2c(c1N)CC(=O)N2Cc1cc(OC)c(OC)c(OC)c1`, the growth was 73.6%.

For the molecule `Cc1c(Cl)cccc1C(=O)Nc1nc2c(s1)CN(C(=O)Nc1cccc(C(F)(F)F)c1)CC2`, the growth was 44.4%.

As for `COc1cc2nc(Nc3cccc(F)c3)nc(Nc3cc(C)[nH]n3)c2cc1OC`, the growth was -99.3% [20 µM] (active).

With `CCC(CC)(N(CC(=O)O)CC(=O)O)C(CC)(CC)N(CC(=O)O)CC(=O)O`, the growth was 108%.

Take `O=C(O)c1cn(C2CC2)c2cc(N3CCN(C(=O)N/N=C/c4ccccc4)CC3)c(F)cc2c1=O`: the growth is 108%.

Regarding `COc1ncc2cc1NS(=O)(=O)c1cccc(c1)C(=O)NCC1=CC=C(S1)c1ncnc3c1SC2=C3C`, the growth was -62.2% (active).

As to `CCOC(=O)c1c(-c2ccc(Cl)cc2)c(C#N)c2c(C#N)c(N)nn2c1N`, the growth is 62.6%.

As for `O=C(/C=C/c1cccc(Cl)c1)c1cccc(OCCCCOc2cccc(C(=O)/C=C/c3cccc(Cl)c3)c2)c1`, the growth is 99.2%.

Turning to `NC(CSC(c1ccccc1)(c1ccccc1)c1ccc2c(c1)OCO2)C(=O)O` (stereo not given), the growth was 47.4%.

Regarding `O=C1NC(=O)c2c1c1c3ccccc3[nH]c1c1oc3ccc(F)cc3c21`, the growth was 90.6%.

Take `O=c1ccc2nc(C(F)(F)F)nn(-c3ccccc3)c-2c1`: the growth was 35.7%.

Regarding `CCNc1nc(-c2ccc(F)cc2)c(C#N)c(=O)n1C`, the growth is 77.5%.

Consider `Clc1nccc2c(-c3csc(-c4c[nH]c5ccccc45)n3)c[nH]c12`, for which the growth is 23.9%.

With `C=C(C)[C@@H]1CC[C@]2(CO)CC[C@]3(C)[C@H](CC[C@@H]4[C@@]5(C)CCC(NCCc6ccc(O)cc6)C(C)(C)[C@@H]5CC[C@]43C)[C@@H]12` (stereo not given in full), the growth is -88.8% (active).

For the molecule `CCCCCCCCCCCCCCCCOC(=O)c1c(C)[nH]c(/C=C2\N=C(c3ccc[nH]3)C=C2OC)c1C`, the growth is 51.1%.

With `COc1ccc(-c2ccc(-c3ccc(C(=N)N)cn3)s2)cc1`, the growth was 109%.

On to `COc1cc(-c2nc(SCCC(C)C)nc(N3CCOCC3)c2C#N)cc(OC)c1OC`, for which the growth was 108%.

With `Cc1cc2oc(=O)cc(CP(=O)(O)O)c2cc1O`, the growth was 98.4%.

As to `O=C1/C=C/[C@@H](O)[C@@H]2C[C@@H](O)C[C@H]2/C=C/CCC[C@H](CCOCc2ccccc2)O1`, the growth was -2.95% (active).

With `O[C@@H](c1cc(C(F)(F)F)nc2c(C(F)(F)F)cccc12)[C@H]1CCCCN1`, the growth was 98.3%.

For `O=C1CCCc2nc3sc4c(=O)n(-c5ccccc5Cl)nnc4c3cc21`, the growth is 109%.

On to `O=C(CCC(=O)c1nc2ncccc2[nH]1)NN1C(=O)CSC1c1ccc(Cl)cc1` (stereo not given), for which the growth was 109%.

As to `Cc1[nH]c(C(=O)Nc2cccc(OC3CCNCC3)c2)c(Cl)c1Cl`, the growth was -63.5% (active).

`CCOC(=O)C(=Cc1cccc(C#N)c1)C(=O)OCC`: the growth is 50.3%.

Consider `C=CCn1c(SCC(=O)Nc2ccc(C(=O)/C=C/c3ccc(OC)cc3)cc2)nnc1-c1ccccc1`, for which the growth is 89.4%.

Take `COc1ccc(/C=C/C(=O)c2cc3c(N)c(C(=O)Nc4ccccc4C)sc3nc2C)cc1`: the growth is 51.3%.

In the case of `O=C1NC(=O)c2c1c1c3ccccc3[nH]c1c1oc3cc(Br)ccc3c21`, the growth was 92.6%.

As to `CS(=O)(=O)Cc1cnc(C2OCCO2)s1`, the growth is 105%.

In the case of `COc1ccc(C2=Nc3c(N)ncnc3NC(c3cccc(Nc4ccnc5cc(C(F)(F)F)ccc45)c3)C2)cc1` (stereo not given), the growth is 84%.

In the case of `NS(=O)(=O)c1ccc(N/C=C/C(=O)c2cc3ccccc3oc2=O)cc1`, the growth is 111%.

Source of the values: PubChem BioAssay (NCI).
